The supplement of paper PMC11417369
± gives the standard deviation of the averaged measurements. The full ranking holds about 25,000 sequences; the median of “ln(normalized median fluorescence intensity)” is about 8.9, and the highest 2% start at about 10. For the sample, the highest values were picked, then their nearest neighbours and some sequences at random.

system: PfAP2-LT AP2 domain (GST-tagged); test: gcPBM binding intensity (ln(normalized median fluorescence intensity)); higher = stronger DNA binding
Procedure, shortened: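 After 1 h on an Agilent 4 × 180k array of primer-extended double-stranded 36-bp intergenic genomic probes and negative controls, bound GST-tagged P. falciparum DNA-binding domains were detected with Alexa488 anti-GST antibody and scanned at 488 nm. The domains had been expressed in E. coli, and binding took place in 1× PBS with 1% milk, 0.2 mg/ml BSA, 0.5% salmon testes DNA and 0.03% Triton X-100. Binding intensity is the highest Masliner-normalised natural-log median intensity across replicate spots of either probe orientation.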

Row | Sequence | gcPBM binding intensity (ln)
1 | TTAATATGAAAACTCTGTACCCAACCTTCTTATGGA [XGTACX_site2126] | 8.62 ± 0.28
2 | AAGGATATAACATACACACACACACGGATATAAATA [CACACA_site7867] | 10.2 ± 0.37
3 | AAATTTGGCAAACACACACACACACCCACAGAGACA [CACACA_site4490] | 10.2 ± 0.13
4 | CATATGTATATGACTACACACAAGGGTGTACATATA [CACACA_site1164] | 9.2 ± 0.38
5 | CTGATATATAGATGTAGTACATAAAAATGACGAATT [XGTACX_site5612] | 8.99 ± 0.47
6 | TTATATATGTATTAATGTACATAGTTGAGAAAGGTA [XGTACX_site1511] | 8.78 ± 0.34
7 | AAAAAAAAAACATACACACACATATATATATATATG [CACACA_site1586] | 9.46 ± 0.3
8 | ATACCTTCTTTTATGTTTAATTAATATACTTTTTAT [CACACA_negctrl_site1557] | 8.96 ± 0.55
9 | TATACACATATATAAACACACAAAAAAAAAAAAAAA [CACACA_site7041] | 8.88 ± 0.49
10 | CAAAAATAAACTATAGTACACACTTATTATTATGAA [CACACA_site2702] | 8.8 ± 0.49
11 | ATATATATATATATATATATATATATATTTATATAT [GTGCAC_negctrl_site180] | 9.39 ± 0.042
12 | GTAAATACACATATGTGTACATATATATATATATAT [XGTACX_site3696] | 9.67 ± 0.31
13 | AGTATACACGAACACACACACACATATATAAATATA [CACACA_site6913] | 10.2 ± 0.4
14 | AACCATTGGGAAAGGGTGCACATATATATATATATA | 10.09 ± 0.099
15 | ACAATTTATATTATATGTACTTAAAAAGTTCGTAAA [XGTACX_site6421] | 8.47 ± 0.27
16 | TTATATATAAATGTGTGTACTTATAAAATAATCATT [XGTACX_site5370] | 8.78 ± 0.43
17 | AACAACTATTAATTTACACACATGTATTTATTTTAC [CACACA_site5683] | 9.3 ± 0.4
18 | TTATTTTCTTTTTCTTGTACACACATAATATGGATG [XGTACX_site1481] | 9.17 ± 0.54
19 | TATTTTTTTTTTTTTTTTTTTTTTATATATACATAT [CACACA_negctrl_site23] | 8.61 ± 0.52
20 | ATACAGAAAAAAAACACACACACATAATATACATAC [CACACA_site1933] | 9.84 ± 0.16
21 | TGAACCAGATTTAGAAGTACTAAATATTACATACAT [XGTACX_site2437] | 8.7 ± 0.47
22 | ACAACACATATTCATCGTACATGTATTAGGAAGACA [XGTACX_site1859] | 9.04 ± 0.42
23 | AAAAAATAAATAAATAGTACTTTAAAAGAAAAAAAA [XGTACX_site5051] | 8.55 ± 0.51

Row | Sequence | gcPBM binding intensity (ln)
24 | ATGTAATGAAACATTGCACACATATAATAATATAAT [CACACA_site8402] | 9.31 ± 0.35
25 | GGCATACACGAACACACACACACACGCACATATATA [CACACA_site6426] | 10.5 ± 0.36
26 | AAAAAAAAAAGACACACACACATATAAATATAAATA [CACACA_site6899] | 9.81 ± 0.26
27 | CATATACTCGGACACACACACACACCGACAAAAAAA [CACACA_site4433] | 10.1 ± 0.41
28 | TTGGCATACGGACACACACACACACCCAGACATATA [CACACA_site4492] | 9.84 ± 0.18
29 | AATAGAACAAATAAAACACACACATATATATATATA [CACACA_site8893] | 9.76 ± 0.37
30 | AAAAAAAAAAAAGAAACACACACATATATATATATA [CACACA_site8525] | 9.94 ± 0.3
31 | ATTTTTTTTAAACGAAGTACAATTTGTGCATTGGAA [XGTACX_site8109] | 8.45 ± 0.39
32 | CATACAGACGAACACACACACATATAAATATAAATA [CACACA_site6443] | 9.7 ± 0.38
33 | TATAAATATACACCCACACACATATATATATATATA [CACACA_site3745] | 9.94 ± 0.16
34 | TATATATATAAACACACACACACATATATATATATT [CACACA_site8814] | 9.84 ± 0.014
35 | TATACATATATATATATATATAGATATATTCACGTG [XGTACX_negctrl_site265] | 9.31 ± 0.21
36 | AAAATAAGAAAACAAATGCACACCATTTATATAGAT [CACACA_site1055] | 9.03 ± 0.39
37 | AGGATATGCAGACACACACACATATATATATATATA [CACACA_site2201] | 10.3 ± 0.23
38 | TAATATAAAGAAAAGGAACACACAAATATATATATA [CACACA_site8049] | 9.04 ± 0.38
39 | AACATATACACGAACACACACACATATATATATATA [CACACA_site502] | 10.3 ± 0.26
40 | AAAAAAAAAACATACACACATACATACATATATATT [CACACA_site949] | 9.28 ± 0.27
41 | CCTTTAAGCAAAAACACACACACATATTTATTTATA [CACACA_site6294] | 9.41 ± 0.3
42 | TATAAATATACAAAGGTGCATAAAAAGTTATGTTTT [GTGCAC_site9832] | 8.72 ± 0.44
43 | ACATCAAGCAGACACACACACACACCCACCCACCGA [CACACA_site371] | 10.4 ± 0.11
44 | GCATAAATCAAACACACACACATATATATATATATA [CACACA_site2422] | 10.3 ± 0.15
45 | TTTGTCATTTTATTATGTACTCAGCATATAGGGGGG [XGTACX_site505] | 10.3 ± 0.33
